The panel holds about 79,000 compounds, 15% with a hit somewhere; the sample as a whole holds those more often. Rule as the data show it: active = growth inhibition above about 70%; inactive = the rest. Where a SMILES comes first, the peptide text is derived from it. [ ]: non-standard residue; d: D form. Hiv = CC(C)[C@H](O)C(=O)O
What was measured:
[1] = NCI Yeast Anticancer Drug Screen. Data for the rad50 strain (AID 155);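 also: 0% = growth of vehicle-only cultures of the same strain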; conditions: S. cerevisiae rad50 strain growth inhibition; at 50.0 µM; hits give high values
Summary of the method: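 Yeast carrying a defined DNA repair defect were exposed to test compounds, and growth was compared with vehicle-treated controls to give percent inhibition.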

[2] = NCI Yeast Anticancer Drug Screen. Data for the mec2-1 strain (AID 157); conditions: S. cerevisiae mec2-1 strain, at 50.0 µM, hits give high values
Summary of the method: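 Strain: mec2-1 (DNA repair/cell cycle alteration). Compound exposure, then growth measured; inhibition expressed relative to vehicle.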

[3] = NCI Yeast Anticancer Drug Screen. Data for the sgs1 mgt1 strain (AID 161);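 also: 0% = growth of cultures given vehicle only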; conditions: S. cerevisiae sgs1 mgt1 strain, at 50.0 µM, hits give high values
Summary of the method: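 Mutant yeast exposed to compound; growth scored against vehicle-only wells.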

[4] = NCI Yeast Anticancer Drug Screen. Data for the cln2 rad14 strain (AID 165);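 also: 0% = growth equal to vehicle treated cultures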; conditions: S. cerevisiae cln2 rad14 strain, at 50.0 µM, hits give high values
Summary of the method: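 Compounds are applied to the cln2 rad14 yeast strain, and growth is then compared with that of vehicle-treated cultures to give inhibition.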

[5] = NCI Yeast Anticancer Drug Screen. Data for the bub3 strain (AID 167); conditions: S. cerevisiae bub3 mutant strain, at 50.0 µM, hits give high values
Summary of the method: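 Compounds were applied to a genetically altered yeast strain carrying a cell-cycle control defect. Growth inhibition was scored against vehicle-treated controls.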

[6] = NCI Yeast Anticancer Drug Screen. Data for the mlh1 rad18 strain (AID 175); conditions: S. cerevisiae mlh1 rad18 strain growth inhibition; at 50.0 µM; hits give high values
Summary of the method: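 Read-out is yeast growth inhibition, calculated against vehicle-only controls. The compound was applied to a strain engineered with DNA damage repair alterations.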

Measured: growth inhibition

N#Cc1ccc(CC(=O)O)cc1
inactive: [1] 25.2% | [2] -16.5% | [3] 6.9% | [4] 0.35% | [5] -7.95% | [6] -7.75%

Cc1ccc(C)c(NC(=O)OC/C=C/c2ccccc2)c1
inactive: [1] -1.2% | [2] 29.2% | [3] 19.9% | [4] -10.9% | [5] 26.7% | [6] 41.2%

N#C/C(=C\c1ccco1)C(=O)c1ccco1
inactive: [1] 19.4% | [2] 15.1% | [3] 28.2% | [4] 13.8% | [5] 38.7% | [6] 34.6%

N#Cc1ccc(N=NN2CCOC2)cc1
inactive: [1] 20.6% | [2] 11.4% | [3] -0.7% | [4] 7.7% | [5] 23% | [6] 44.9%

CCc1ccccc1NC(=O)C1=C(C)NC(C)=C(C(=O)Nc2ccccc2CC)C1c1cccc([N+](=O)[O-])c1
inactive: [1] -0.95% | [2] 52% | [3] 24.2% | [4] 17.9% | [5] 36.5% | [6] 20.5%

COc1cc(C2C3=C(COC3=O)Oc3cc4c(cc32)OCO4)ccc1OC(C)=O (stereo unspecified)
inactive: [1] 20.7% | [2] 5.55% | [3] -13.8% | [4] 21.1% | [5] -4.35% | [6] -5.2%

C[C@H](C(O)CC(=O)C(C)(C)O)[C@H]1CC[C@@]2(C)[C@@H]3CC[C@H]4C(C)(C)[C@@H](OC5OC(COC6OC(CO)C(O)C(O)C6O)C(O)C(O)C5O)CC[C@]4(C)C3=CC[C@]12C (stereo partly specified)
inactive: [1] -12.7% | [2] -19.3% | [3] -20.2% | [4] -0.05% | [5] -23.4% | [6] -75.8%

Nc1ccccc1NC1CCN(Cc2ccccc2)CC1
inactive: [1] 27.2% | [2] -3.35% | [3] 25.8% | [4] 33.5% | [5] 22.9% | [6] 19.1%

COC(=O)Nn1c(C)c(C(=O)Nc2ccc(OC)cc2)c(C(=O)OC)c1C
inactive: [1] 32.6% | [2] -16% | [3] 14.3% | [4] 2.8% | [5] 10.2% | [6] 21.6%

Cc1ccc(C(=O)Nc2ccc([N+](=O)[O-])cc2)cc1
inactive: [1] 4.2% | [2] -6.75% | [3] -0.35% | [4] -2.75% | [5] -5.35% | [6] -2.95%

O=C1CC(=C=Nc2ccccc2)C(=O)N1c1ccccc1
inactive: [1] 3.6% | [2] 3.85% | [3] 1.7% | [4] -33.5% | [5] -2.2% | [6] 19.8%

CN(C)Cc1cc(C(=O)/C=C/c2ccccc2Cl)cc(CN(C)C)c1O
inactive: [1] -47% | [2] -22.6% | [3] -27.4% | [4] -43.9% | [5] 3.9% | [6] -31.1%

COC(=O)C1C2C=CC(O2)C1C(=O)OC (stereo unspecified)
inactive: [1] -2.15% | [2] -1.75% | [3] -9.75% | [4] -51.6% | [5] 14.1% | [6] -7.45%

CC(=O)c1ccc(C(C)=O)c(OCc2ccccc2)c1
inactive: [1] -4.45% | [2] -12.4% | [3] -8.25% | [4] -27.9% | [5] -5.95% | [6] -5.05%

CC(C)=Cc1cc(-c2cc(C=C(C)C)[nH]n2)n[nH]1
inactive: [1] -35.4% | [2] -2% | [3] -20.4% | [4] -24.6% | [5] -9.2% | [6] -11.9%

Nc1ccn[nH]1
inactive: [1] 5.1% | [2] -0.05% | [3] 0.8% | [4] -2.25% | [5] 18.1% | [6] 1.35%

C=CC1CCC[N+]1(CC(=O)OCC)Cc1ccccc1 (stereo unspecified)
inactive: [1] -15.2% | [2] -13.9% | [3] -25.2% | [4] 3.7% | [5] -2.15% | [6] -10.8%

CCOC(=O)C1=NN(c2ccccc2)C(=O)/C1=C\n1ccc(=O)[nH]c1=S
inactive: [1] -32.5% | [2] -43.8% | [3] -44.5% | [4] -36.1% | [5] -25.9% | [6] -60.8%

O=C(O)C#Cc1ccccc1
inactive: [1] 25.7% | [2] -27.9% | [3] -1.8% | [4] 2.6% | [5] -23.2% | [6] 0.3%

CC1(C)C2CCC3CC(CCC#N)CCC3C21C#N (stereo unspecified)
inactive: [1] -32.2% | [2] -11.2% | [3] -8.8% | [4] -34.5% | [5] -37.8% | [6] -23.1%

CCOC1(c2ccccc2)c2ccccc2C(C)(C)c2ccccc21
inactive: [1] 0.8% | [2] 12.3% | [3] 42% | [4] 4.2% | [5] 14.9% | [6] -5.2%

O=C1CCCC1CN1CCCCC1 (stereo unspecified)
inactive: [1] 3.25% | [2] -31.8% | [3] -13.7% | [4] 8.5% | [5] 22.1% | [6] -7.25%

CC(=O)Nc1nc(NC(C)=O)c2nc(C)cnc2n1
inactive: [1] 4.45% | [2] 20.6% | [3] -2.35% | [4] 24.4% | [5] 10.6% | [6] 25.2%

Cc1cc(Cl)c(Cl)cc1Cl
inactive: [1] 13% | [2] 5.7% | [3] -6.5% | [4] -4% | [5] -6.35% | [6] 2.3%

CCOC(=O)c1ccc(NC(=O)Oc2cc(C)c(Cl)c(C)c2)cc1
inactive: [1] 7.8% | [2] -3.4% | [3] 2.65% | [4] 6.35% | [5] 14.9% | [6] -3.65%

COc1ccc2c3c([nH]c2c1)C(C)N(S(=O)(=O)c1ccccc1)CC3 (stereo unspecified)
inactive: [1] -8.1% | [2] -0.9% | [3] -2.65% | [4] -4.9% | [5] 8.45% | [6] 5.7%

COC(=O)NC(Cc1ccccc1)NC(=O)OC(C)(C)C (stereo unspecified)
inactive: [1] -30.6% | [2] -46% | [3] -20.5% | [4] -0.95% | [5] -4.25% | [6] -12.9%

Cc1cc(N(CCC#N)CCC#N)ccc1/C=C1N=C(/C=C\c2ccccc2)OC\1=O
inactive: [1] 5.5% | [2] -8.5% | [3] 5.5% | [4] 12.2% | [5] 10.3% | [6] 5.3%

O=C(O)c1cc(-c2ccccc2O)nc2ccccc12
inactive: [1] -19.5% | [2] -7.1% | [3] -5.2% | [4] 16.3% | [5] -1.35% | [6] -1.5%

C(=N\c1nnc2ccccn12)/c1ccccc1
inactive: [1] 0.2% | [2] -6.8% | [3] -21.7% | [4] -9.6% | [5] -13.7% | [6] -28.3%

O=C1OCC/C1=C\c1ccsc1
inactive: [1] 6.4% | [2] 10.2% | [3] -6.9% | [4] -6% | [5] -8.3% | [6] -3.4%

CCC1(C)OCC(C)(C)C(C(C)C)O1 (stereo unspecified)
inactive: [1] -13.7% | [2] 3% | [3] -17.4% | [4] -62.5% | [5] -39.6% | [6] -14.6%

CC(C)[C@@H]1OC(=O)[C@@H](C)NC(=O)[C@@H]2CCCN2C1=O (cyclo([Hiv]-Pro-[dA]))
inactive: [1] -38.2% | [2] -6.75% | [3] -15.1% | [4] 5.95% | [5] -22.6% | [6] -16.4%

Cc1nn(C(=O)c2cccnc2)c(-c2ccccc2)c1N=Nc1ccc(C(=O)O)cc1
inactive: [1] -16.5% | [2] 11.2% | [3] 4.65% | [4] 29.4% | [5] -2.8% | [6] 18.8%

CCOC(=O)C(C#N)C1(O)C(=O)Nc2ccccc21 (stereo unspecified)
inactive: [1] -4.65% | [2] -5% | [3] -6.7% | [4] 3.8% | [5] 0.55% | [6] 10.2%

O=c1c2n[nH]nc2nc2n1CC(c1ccccc1)S2 (stereo unspecified)
inactive: [1] -73.7% | [2] -77% | [3] -15.6% | [4] -3.2% | [5] -16.2% | [6] -20.9%

— PubChem BioAssay (NCI)
